Here are results for seven molecules from PubChem BioAssay (Tox21).

Test [1] can be described thus: qHTS assay for small molecule agonists of the p53 signaling pathway (AID 651631; calls by dose curve; further: nearly all actives have a fitted effect of over 15% in size; further: potency means the concentration at half of the fitted maximal effect). The procedure, abridged:
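HCT-116 p53RE-bla reporter line, 16 h compound treatment at 37 °C, then fluorescence after 2 h with B/G FRET substrate.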
A general note: In qHTS, concentration-response curves come from the screen itself.

Test [2] is described as follows: qHTS assay for small molecules that induce genotoxicity in human embryonic kidney cells expressing luciferase-tagged ATAD5 (AID 651632). Further: nearly all actives have a fitted effect of over 15% in size. Further: potency means the concentration at half of the fitted maximal effect. The procedure, abridged: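 Luminescence read-out: after 16 hr compound exposure at 37C, ATAD5-luciferase HEK293T cells received Amplite, 30 min RT, then CCD imaging. A rise in signal marks genotoxic stress.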
Test [3] in a line: qHTS assay for small molecule agonists of the p53 signaling pathway - cell viability (AID 651633; calls by dose curve; further: nearly all actives have a fitted effect of over 30% in size; further: potency means the concentration at half of the fitted maximal effect). An outline of the steps:
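p53RE-bla cells, seeded at 4,000 per well and rested 5 h at 37 C/5% CO2, received compounds in DMSO for 16 h at 37 C. CellTiter-Glo was then added, and luminescence was read after 30 min at room temperature to gauge cytotoxicity.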

Test [4] is described as follows: qHTS assay for small molecules that induce genotoxicity in human embryonic kidney cells expressing luciferase-tagged ATAD5 - cell viability (AID 651634; calls by dose curve; further: nearly all actives have a fitted effect of over 25% in size; further: potency means the concentration at half of the fitted maximal effect). An outline of the steps:
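HEK293T ATAD5-luc cells, 2,000/well; compound 15.5 hr, 37C/5% CO2; CellTiter-Fluor 30 min, 37C; fluorescence read.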

Test [5] is described as follows: qHTS assay for small molecule disruptors of the mitochondrial membrane potential - cell viability (AID 720634; calls by dose curve; further: nearly all actives have a fitted effect of over 20% in size; further: potency means the concentration at half of the fitted maximal effect). The procedure, abridged:
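Luminescence from CellTiter-Glo (ATP content) gave viability in HepG2 cells, read in the same wells as the MMP dye assay after 1 hr compound exposure at 37 C.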

Test [6] in a line: qHTS assay to test for compound auto fluorescence at 590 nm (red) in HepG2 cells (AID 720674). Further: on the % scale 0 is the no-effect control and ±100 the full control effect. An outline of the steps:
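Rose Bengal sodium served as the red fluorophore standard. HepG2 monolayers (overnight attachment, MEM with 10% FBS) were exposed to test compounds for 1 hr at 37 C and read at Ex 540/Em 590 nm.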

Test [7] is described as follows: qHTS assay to test for compound auto fluorescence at 535 nm (green) in HepG2 cells (AID 720675). Further: on the % scale 0 is the no-effect control and ±100 the full control effect.
A short description of test [8]: qHTS assay to test for compound auto fluorescence at 460 nm (blue) in HEK293 cells (AID 720678). Further: potency means the concentration at half of the fitted maximal effect. An outline of the steps:
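Auto fluorescence in the blue band was quantified as triamterene equivalency. HEK293 cells were seeded at 2,000/well, dosed after a 4-5 hr attachment, and kept overnight at 37C before the 405/460 nm reading.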

Test [9] is described as follows: qHTS assay to test for compound auto fluorescence at 590 nm (red) in HEK293 cells (AID 720679). Further: on the % scale 0 is the no-effect control and ±100 the full control effect. The procedure, abridged: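 Autofluorescence equivalency to Rose Bengal sodium, 540/590nm, in HEK293 cells exposed overnight to 23 nL compound per well.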
A short description of test [10]: qHTS assay to test for compound auto fluorescence at 535 nm (green) in HEK293 cells (AID 720680). Further: on the % scale 0 is the no-effect control and ±100 the full control effect.
A short description of test [11]: qHTS assay to test for compound auto fluorescence at 460 nm (blue) in HEK293 cell free culture (AID 720681). Further: potency means the concentration at half of the fitted maximal effect. The procedure, abridged:
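Test compounds were pinned into cell-free culture medium (DMEM with 10% FBS) and fluorescence was read directly at Ex/Em 405/460 nm. Signals were expressed as fluorescence equivalents of triamterene, with DMSO vehicle as control.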

A short description of test [12]: qHTS assay to test for compound auto fluorescence at 535 nm (green) in HEK293 cell free culture (AID 720682). Further: on the % scale 0 is the no-effect control and ±100 the full control effect. An outline of the steps:
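Steps: dispense DMEM/10% FBS into empty wells; pin in compound or DMSO; measure fluorescence at 485/535 nm. Values are fluorescein equivalents.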

A short description of test [13]: qHTS assay to test for compound auto fluorescence at 590 nm (red) in HEK293 cell free culture (AID 720683). Further: on the % scale 0 is the no-effect control and ±100 the full control effect. An outline of the steps:
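Tox21 10K library compounds were pinned into cell-free DMEM with 10% FBS and fluorescence was read at excitation 540 nm. Activity is expressed as Rose Bengal sodium equivalency.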

A short description of test [14]: qHTS assay to test for compound auto fluorescence at 535 nm (green) in HepG2 cell free culture (AID 720686). Further: on the % scale 0 is the no-effect control and ±100 the full control effect.
The nature of test [15]: qHTS assay to test for compound auto fluorescence at 460 nm (blue) in HepG2 cells (AID 720687). Further: potency means the concentration at half of the fitted maximal effect. The procedure, abridged:
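Cells (2,000/well in MEM with 10% FBS) attached overnight at 37 C, then were exposed to compound or DMSO for 1 hr at 37 C, 5% CO2. Fluorescence read at Ex/Em 405/460 nm, expressed as triamterene-equivalent signal.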

A short description of test [16]: qHTS assay to test for compound auto fluorescence at 590 nm (red) in HepG2 cell free culture (AID 720684). Further: on the % scale 0 is the no-effect control and ±100 the full control effect. An outline of the steps: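 Readout: intrinsic compound fluorescence at 590 nm emission after 540 nm excitation, scaled to Rose Bengal sodium. Matrix was cell-free MEM with 10% FBS; DMSO vehicle wells served as control.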
Test [17] is described as follows: qHTS assay to test for compound auto fluorescence at 460 nm (blue) in HepG2 cell free culture (AID 720685). Further: potency means the concentration at half of the fitted maximal effect. The procedure, abridged: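 Cell-free plates of MEM plus 10% FBS received 23 nL compound or DMSO vehicle; blue-channel (405/460 nm) intensity scored against triamterene as reference fluorophore.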
The target in test [18] is Glucocorticoid receptor (Homo sapiens) (UniProt P04150). As to the kind of experiment: qHTS assay to identify small molecule agonists of the glucocorticoid receptor (GR) signaling pathway (AID 720691; active means well fitted activation curve with a large enough effect in the signal ratio in the repeat runs, not every such curve was filed as active; inconclusive means weak or mixed curves, or effect the other way; inactive means no such curve, though single readings can be large or run the other way; the % refers to the signal ratio; further: potency means the concentration at half of the fitted maximal effect). The conditions noted are these: GR-bla HeLa, beta-lactamase reporter ratio, 18 h; activation: at 62.4 µM (top of the series). An outline of the steps:
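HeLa GR-bla reporter line; cells pre-incubated 4 h, compound in DMSO 18 h at 37 C; LiveBLAzer B/G FRET substrate 2 h RT; fluorescence intensity read-out.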

For test [19] the target is unchanged. As to the kind of experiment: qHTS assay to identify small molecule antagonists of the glucocorticoid receptor (GR) signaling pathway (AID 720692; active means well fitted inhibition curve with a large enough effect in the signal ratio in the repeat runs, not every such curve was filed as active; inconclusive means weak or mixed curves, or effect the other way; inactive means no such curve, though single readings can be large or run the other way; the % refers to the signal ratio; further: on the % scale 0 is the no-effect control and ±100 the full control effect). The procedure, abridged:
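Read-out: beta-lactamase FRET substrate fluorescence, 2 h at room temperature, in HeLa cells stably carrying a GRE-driven bla reporter. Compounds were co-incubated with 5 nM dexamethasone agonist (final) for 18 h at 37 C.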

The nature of test [20]: qHTS assay for small molecule disruptors of the mitochondrial membrane potential (AID 720635). Further: potency means the concentration at half of the fitted maximal effect. An outline of the steps: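 HepG2 cells (2,000/well) attached overnight at 37C, then took compound for 1 hr at 37C, 5% CO2. Mito-MPS dye was added for 30 min; fluorescence was read at 490/535 nm (monomers) and 540/590 nm (aggregates).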

A number with no mark means an inactive call. Activity calls are given as the source filed them. Unless noted, the call rests on the fitted dose curve; in most records, active means well fitted curve in the direction sought with a large enough effect in the repeat runs; inconclusive means weak or mixed curves; inactive means no such curve, though single readings can be large; an effect the other way counts as inactive or inconclusive.
Tags describe the fitted curve by direction and shape or compound fluorescence and quenching.

Glucocorticoid receptor (Homo sapiens), sequence (P04150 whole entry, looked up): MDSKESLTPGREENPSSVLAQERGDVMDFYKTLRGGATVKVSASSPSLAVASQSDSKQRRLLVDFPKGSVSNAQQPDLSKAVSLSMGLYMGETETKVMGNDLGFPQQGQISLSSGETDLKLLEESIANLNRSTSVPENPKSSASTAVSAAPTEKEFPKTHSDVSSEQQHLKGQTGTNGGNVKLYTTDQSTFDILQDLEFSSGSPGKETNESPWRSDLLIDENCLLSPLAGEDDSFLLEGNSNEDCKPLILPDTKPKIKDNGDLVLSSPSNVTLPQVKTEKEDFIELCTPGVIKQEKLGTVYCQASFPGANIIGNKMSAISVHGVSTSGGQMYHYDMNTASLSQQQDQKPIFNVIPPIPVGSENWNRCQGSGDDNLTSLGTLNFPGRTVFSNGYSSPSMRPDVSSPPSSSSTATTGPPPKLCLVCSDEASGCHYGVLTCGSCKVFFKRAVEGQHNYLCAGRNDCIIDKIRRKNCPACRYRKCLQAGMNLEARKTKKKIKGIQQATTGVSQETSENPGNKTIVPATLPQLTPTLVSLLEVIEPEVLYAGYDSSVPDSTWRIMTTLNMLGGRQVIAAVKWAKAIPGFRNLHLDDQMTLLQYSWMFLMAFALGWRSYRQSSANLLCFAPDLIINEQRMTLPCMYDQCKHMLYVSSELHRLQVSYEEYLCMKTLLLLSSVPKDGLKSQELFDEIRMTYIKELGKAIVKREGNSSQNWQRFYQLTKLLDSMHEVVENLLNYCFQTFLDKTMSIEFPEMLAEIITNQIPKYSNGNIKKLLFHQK

Regarding `CN1CCN(CCC(=O)N2c3ccccc3Sc3ccc(C(F)(F)F)cc32)CC1`, the Potency entry in test [1], in test [2], in test [3], in test [4], in [5] and in [6] was “inactive” each time. For the same molecule, the Potency result in [7], in [8], in [9], in test [11], in [13] and in [14] was “inactive” throughout. Also, the Potency entry in [15] was “inactive”. The call in test [10] and in [12] was inactive.
With `Cc1[nH]cnc1C[C@H]1CCc2c(C)c3ccccc3n2C1=O`, the Potency result in test [1], in test [2], in [3], in test [4], in test [5] and in test [6] was “inactive” each time. The Potency entry in test [7], in [8], in [9], in [11], in test [13] and in test [16] was “inactive” in each case. Also, the Potency result in test [17], in [14], in test [15], in test [18] and in [19] was “inactive” throughout. The result in [10] and in test [12] was inactive.
On to `CCCCCCCCn1sc(Cl)c(Cl)c1=O`, for which the Potency in [1] was 17.2 µM (active); in [3] it was 30.6 µM (active); in [4], 19.3 µM (active); in test [5], 27.3 µM (active). The Potency entry in test [2], in test [6], in [7], in test [8], in test [11] and in test [13] was “inactive” throughout. In addition, the Potency result in test [17], in [14] and in test [15] was “inactive” in each case. Also, the outcome in test [10] and in [12] was inactive.
On to `CCN(C(=O)c1cc(C)cc(OC[C@H](C)Nc2ccncc2)c1)C(C)C`, for which the Potency result in test [1], in test [2], in test [3], in test [4], in test [5] and in [6] was “inactive” in each case. The Potency entry in [7], in test [8], in test [9], in [11], in test [13] and in test [16] was “inactive” each time. Also, the Potency result in [17], in test [14], in test [15] and in [19] was “inactive” each time. Moreover, the call in test [10] was inactive.
For the molecule `N=C1N=C(N)c2cc3ccccc3cc21`, the Potency was 9.69 µM (active) in test [1]; 19.3 µM (active) in test [2]; 12.2 µM (active) in test [3]; 3.06 µM (active) in test [20]; 35.5 µM [fluorescent] (active) in test [8]; 31.6 µM (active) in [11]. Further, the Potency in [17] was 28.2 µM [fluorescent] (active); in test [15], 38.7 µM [fluorescent] (active). Moreover, the Potency entry in test [4], in [5], in test [6], in test [7], in [13] and in [16] was “inactive” in each case. Further, in test [14], the Potency result was “inactive”. Also, the outcome in [10] was inactive.
`COc1cc(/C=C/C(=O)O[C@H]2CC[C@]34C[C@]35CC[C@]3(C)[C@@H]([C@H](C)CCC=C(C)C)CC[C@@]3(C)[C@@H]5CC[C@H]4C2(C)C)ccc1O`: the values for the Potency in test [1], in test [2] and in test [18] were 7.5 µM (active), 7.5 µM (active) and 1.51 µM [inconclusive] (active), respectively. In addition, the Potency result in test [3], in test [4], in test [5], in test [6], in test [7] and in [8] was “inactive” each time. Further, the Potency entry in [9], in test [13], in [16], in [15] and in [19] was “inactive” each time. For the same molecule, the outcome in [10] and in test [12] was inactive.
In the case of `C[C@@H]1C[C@H]2[C@@H]3CCC4=CC(=O)C=C[C@]4(C)[C@@]3(Cl)[C@@H](O)C[C@]2(C)[C@@]1(OC(=O)c1ccco1)C(=O)CCl`, the Potency result in test [1], in [2], in test [3], in [4] and in [5] was “inactive” each time. In addition, the Potency in test [20] is 11.4 µM (active). Moreover, in test [6], the fluorescence, relative to Rose Bengal was -0.134% [at 18.6 µM]. For the same molecule, the fluorescence, % of fluorescein control was 0.0009% [at 18.6 µM] in test [7] and -0.0158% [at 18.6 µM] in test [14]. For the same molecule, the fluorescence, % of triamterene in test [8] is 0.0948% [at 18.6 µM]. The fluorescence, % of fluorescent control in [9] was 0.225% [at 18.6 µM]; in [11] it was 0.0036% [at 18.6 µM]; in [13], 0.0049% [at 18.6 µM]; in test [17], -0.0123% [at 18.6 µM]; in [15], -0.0042% [at 18.6 µM]. The fluorescence, % of fluorescein in [10] was -0.0241% [at 18.6 µM]. Besides, in test [12], the activity change is -0.0517% [at 18.6 µM].
